The source of these data is PubChem BioAssay (EPA / NIEHS).

Usually AC50 stands for the concentration at which the activity in the assay is half-maximal.

For test [1], the target named is human Norepinephrine Transporter (NET), SLC6A2 (gene 6530) (UniProt P23975). As to the kind of experiment: NVS_TR_hNET: NovaScreen (NVS) Transporter Assay for human Norepinephrine Transporter (NET) (AID 2283377).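 Also: cell-free membrane protein extracted from CHO cells expressing human NET.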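 As to AC50: displacement of radioligand from human NET seen as loss of scintillation signal.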 A digest of the protocol: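 Single-concentration duplicate screen at 25 uM, then concentration-response for actives; displacement of specific radioligand from human NET in CHO membrane extracts, filter-based scintillation detection at 1 h relative to DMSO.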

In test [2] the target is Peroxisome proliferator-activated receptor gamma (Homo sapiens) (UniProt P37231). As to the kind of experiment: NVS_NR_hPPARg: NovaScreen (NVS) Nuclear Receptor Binding Assay for human Peroxisome Proliferator-activated Receptor gamma (PPARg) (AID 2283370). The essentials:
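Fluorescence polarization measures competitive binding to extracted PPARg in a cell-free format. Reading is taken at 2 h; activity is signal loss relative to DMSO. Screening at 25 uM in duplicate preceded confirmatory dose series.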

The target in test [3] is guinea pig Sigma Receptor, Non-selective Binding, SIGMAR1 (gene 100135589) (UniProt Q60492). As to the kind of experiment: NVS_OR_gSIGMA_NonSelective: NovaScreen (NVS) Nuclear Receptor Binding Assay for guinea pig Sigma Receptor, Non-selective Binding (AID 2283367). A digest of the protocol:
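Guinea pig brain membrane sigma sites were labelled with a radioligand, and bound radioactivity was counted after filtration 1 h post-dose. Compounds were screened at 25 uM in duplicate, then retested as concentration series when active.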

Test [4] addresses Nuclear receptor subfamily 1 group I member 2 (Homo sapiens) (UniProt O75469). As to the kind of experiment: NVS_NR_hPXR: NovaScreen (NVS) Nuclear Receptor Binding Assay for human Pregnane X Receptor (PXR) (AID 2283365).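 Also: a drop in FRET signal versus DMSO baseline means the compound binds.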 A digest of the protocol: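 Binding was measured by time-resolved fluorescence resonance energy transfer after a 2 h exposure of extracted human PXR protein without cells. Compounds were first tested at 25 uM in duplicate, with concentration series for actives; DMSO defined baseline.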

Test [5] concerns the target Estrogen receptor beta (Homo sapiens) (UniProt Q92731). As to the kind of experiment: OT_ER_ERbERb_1440: Odyssey Thera (OT) 24-hour HEK293T Protein-Complementation Assay for Estrogen Receptor-beta/-beta Homodimer (AID 2283380).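 Also: fluorescence gain from ER beta LBD homodimer complementation read by laser scanning cytometry; scored as signal increase over DMSO baseline for both agonists and antagonists.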 The essentials: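 Fluorescence increase, nuclear for agonists or whole-cell for antagonists, relative to DMSO vehicle, quantified by laser scanning cytometer after fixation and Draq5 staining. Readout from 24 h treatment of HEK293T cells carrying complementation-paired ER beta LBD (aa 310-547).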

In test [6] the target is PGR (gene 5241) (UniProt P06401). As to the kind of experiment: NVS_NR_hPR: NovaScreen (NVS) Nuclear Receptor Binding Assay for human Progestron Receptor (PR) (AID 2283360).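 Also: active means loss of bound radioligand signal versus DMSO baseline.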 The essentials: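 Competitive displacement of a labelled radioligand from T47D-derived receptor protein is measured in a cell-free format. Initial testing uses 25 uM in duplicate, with positive and negative controls on every plate.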

In test [7] the test system is guinea pig Dopamine Transporter (DAT), gene 100714898. As to the kind of experiment: NVS_TR_gDAT: NovaScreen (NVS) Transporter Assay for guinea pig Dopamine Transporter (DAT) (AID 2283369).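 Also: active compounds lower bound radioligand signal relative to DMSO.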 The essentials:
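Test chemicals were incubated 2 h with guinea pig striatal membranes and a radioligand; bound label was separated by filtration and counted. Screening ran at 25 uM, followed by concentration-response testing to a 50 uM maximum.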

In test [8] the target is human Dopamine Transporter (DAT), SLC6A3 (gene 6531) (UniProt Q01959). As to the kind of experiment: NVS_TR_hDAT: NovaScreen (NVS) Transporter Assay for human Dopamine Transporter (DAT) (AID 2283374).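 Also: activity means loss of bound radioligand signal relative to DMSO.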 The essentials:
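Duplicate single-point screening at 25 uM preceded concentration-series follow-up of actives. Binding was measured by competitive displacement of a radioligand from DAT protein, filter-counted by scintillation 1 h after dosing. Decrease relative to DMSO taken as activity.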

The target in test [9] is Retinoic acid receptor alpha (Homo sapiens) (UniProt P10276). As to the kind of experiment: NVS_NR_hRARa_Agonist: NovaScreen (NVS) Nuclear Receptor Binding Assay for human Retinoic Acid Alpha Receptor Agonism (RAR) (AID 2283361). A digest of the protocol:
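Agonist-mode TR-FRET binding format using extracted protein, measured at 2 h post-dosing. Initial duplicate single-point screen at 25 uM preceded concentration series for actives; activity was normalized to DMSO baseline.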

Test [10] has as its target Glucocorticoid receptor (Homo sapiens) (UniProt P04150). As to the kind of experiment: NVS_NR_hGR: NovaScreen (NVS) Nuclear Receptor Binding Assay for human Glucocorticoid Receptor (GR) (AID 2283363).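 As to AC50: activity is loss of specific radioligand binding signal relative to DMSO.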 The essentials: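 Compounds first tested in duplicate at 25 uM, actives followed up in concentration series. Binding to extracted GR protein measured as competitive radioligand displacement, filter scintillation read 16 h post-dosing, normalised to DMSO.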

For test [11], the target named is rat Androgen Receptor (AR), Ar (gene 24208) (UniProt P15207). As to the kind of experiment: NVS_NR_rAR: NovaScreen (NVS) Nuclear Receptor Binding Assay for rat Androgen Receptor (AR) (AID 2283366). A digest of the protocol: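 Actives from a duplicate single-concentration (25 uM) primary run went on to concentration series. Displacement of radioligand was counted by filtration and scintillation, 18 h post-dose, using prostate extracts from testosterone-pretreated rats, with DMSO as baseline.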

Inconclusive results are not listed. The source made the active and inactive calls. The calls were made as follows: active = hit-call score of the fitted dose curve at least 0.9, where 1 is the maximum; inconclusive = response in the unintended direction; inactive = score below 0.9.

Peroxisome proliferator-activated receptor gamma (Homo sapiens), sequence (P37231 whole entry, looked up): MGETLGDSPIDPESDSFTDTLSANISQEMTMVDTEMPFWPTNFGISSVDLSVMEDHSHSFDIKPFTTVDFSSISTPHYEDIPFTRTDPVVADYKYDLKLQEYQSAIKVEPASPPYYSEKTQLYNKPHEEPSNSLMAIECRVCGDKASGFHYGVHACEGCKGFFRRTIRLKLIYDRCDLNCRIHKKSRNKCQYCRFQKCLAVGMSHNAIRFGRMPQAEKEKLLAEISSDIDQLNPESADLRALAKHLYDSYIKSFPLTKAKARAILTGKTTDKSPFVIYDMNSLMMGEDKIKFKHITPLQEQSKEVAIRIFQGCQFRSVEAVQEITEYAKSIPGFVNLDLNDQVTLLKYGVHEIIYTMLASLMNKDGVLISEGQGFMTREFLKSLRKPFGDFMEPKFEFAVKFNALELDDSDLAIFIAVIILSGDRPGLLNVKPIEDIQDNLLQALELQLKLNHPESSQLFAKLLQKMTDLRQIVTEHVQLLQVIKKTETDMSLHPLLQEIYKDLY
PGR (gene 5241), sequence (P06401 whole entry, looked up): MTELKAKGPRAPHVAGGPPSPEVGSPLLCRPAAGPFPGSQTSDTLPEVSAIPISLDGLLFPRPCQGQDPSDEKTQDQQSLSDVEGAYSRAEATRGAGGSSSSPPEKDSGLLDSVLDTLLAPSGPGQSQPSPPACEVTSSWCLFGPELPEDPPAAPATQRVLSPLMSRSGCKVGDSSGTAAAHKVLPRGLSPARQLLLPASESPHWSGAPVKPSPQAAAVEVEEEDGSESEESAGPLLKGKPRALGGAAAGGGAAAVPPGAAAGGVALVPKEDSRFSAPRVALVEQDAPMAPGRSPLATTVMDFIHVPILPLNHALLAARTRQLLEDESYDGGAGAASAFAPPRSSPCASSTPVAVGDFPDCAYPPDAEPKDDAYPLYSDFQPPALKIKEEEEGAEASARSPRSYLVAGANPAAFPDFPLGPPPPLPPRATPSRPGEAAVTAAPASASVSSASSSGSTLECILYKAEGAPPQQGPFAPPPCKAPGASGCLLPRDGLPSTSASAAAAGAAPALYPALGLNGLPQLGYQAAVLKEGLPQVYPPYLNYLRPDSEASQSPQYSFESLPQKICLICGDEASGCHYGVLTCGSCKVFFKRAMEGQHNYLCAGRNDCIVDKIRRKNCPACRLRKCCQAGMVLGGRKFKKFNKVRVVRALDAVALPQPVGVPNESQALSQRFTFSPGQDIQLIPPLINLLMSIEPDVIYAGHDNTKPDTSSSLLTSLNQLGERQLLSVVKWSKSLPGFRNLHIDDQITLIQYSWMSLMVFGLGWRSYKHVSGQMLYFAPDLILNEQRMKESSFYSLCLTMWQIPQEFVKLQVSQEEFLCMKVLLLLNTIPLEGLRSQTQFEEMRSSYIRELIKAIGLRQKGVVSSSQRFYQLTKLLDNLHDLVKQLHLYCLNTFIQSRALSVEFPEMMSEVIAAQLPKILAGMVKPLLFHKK
Nuclear receptor subfamily 1 group I member 2 (Homo sapiens), sequence (O75469 whole entry, looked up): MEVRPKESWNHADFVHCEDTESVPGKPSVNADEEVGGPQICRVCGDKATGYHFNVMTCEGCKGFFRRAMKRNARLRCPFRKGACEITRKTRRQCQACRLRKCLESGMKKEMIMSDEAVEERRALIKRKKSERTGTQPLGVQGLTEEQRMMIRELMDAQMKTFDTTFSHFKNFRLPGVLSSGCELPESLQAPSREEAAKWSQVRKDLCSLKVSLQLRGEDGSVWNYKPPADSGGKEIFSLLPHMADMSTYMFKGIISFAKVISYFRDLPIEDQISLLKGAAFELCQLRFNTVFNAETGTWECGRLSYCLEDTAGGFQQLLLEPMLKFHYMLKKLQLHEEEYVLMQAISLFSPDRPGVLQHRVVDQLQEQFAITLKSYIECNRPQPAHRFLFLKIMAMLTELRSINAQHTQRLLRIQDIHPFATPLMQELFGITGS
human Norepinephrine Transporter (NET), SLC6A2 (gene 6530), sequence (P23975 whole entry, looked up): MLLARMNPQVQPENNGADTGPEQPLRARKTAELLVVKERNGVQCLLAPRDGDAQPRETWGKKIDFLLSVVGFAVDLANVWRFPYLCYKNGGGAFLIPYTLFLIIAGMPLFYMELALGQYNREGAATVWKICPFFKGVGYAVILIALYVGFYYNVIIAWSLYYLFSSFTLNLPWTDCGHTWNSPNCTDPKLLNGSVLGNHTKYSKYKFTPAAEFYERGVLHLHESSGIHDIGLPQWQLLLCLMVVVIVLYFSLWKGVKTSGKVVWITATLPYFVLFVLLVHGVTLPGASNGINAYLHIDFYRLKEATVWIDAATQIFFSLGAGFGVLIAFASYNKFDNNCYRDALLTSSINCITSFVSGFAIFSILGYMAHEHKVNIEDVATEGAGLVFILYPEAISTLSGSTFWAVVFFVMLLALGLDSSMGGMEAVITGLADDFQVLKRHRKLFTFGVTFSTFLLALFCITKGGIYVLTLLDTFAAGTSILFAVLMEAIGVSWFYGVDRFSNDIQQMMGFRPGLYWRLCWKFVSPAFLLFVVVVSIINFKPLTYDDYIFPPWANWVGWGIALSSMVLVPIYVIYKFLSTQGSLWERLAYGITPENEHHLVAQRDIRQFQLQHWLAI
human Dopamine Transporter (DAT), SLC6A3 (gene 6531), sequence (Q01959 whole entry, looked up): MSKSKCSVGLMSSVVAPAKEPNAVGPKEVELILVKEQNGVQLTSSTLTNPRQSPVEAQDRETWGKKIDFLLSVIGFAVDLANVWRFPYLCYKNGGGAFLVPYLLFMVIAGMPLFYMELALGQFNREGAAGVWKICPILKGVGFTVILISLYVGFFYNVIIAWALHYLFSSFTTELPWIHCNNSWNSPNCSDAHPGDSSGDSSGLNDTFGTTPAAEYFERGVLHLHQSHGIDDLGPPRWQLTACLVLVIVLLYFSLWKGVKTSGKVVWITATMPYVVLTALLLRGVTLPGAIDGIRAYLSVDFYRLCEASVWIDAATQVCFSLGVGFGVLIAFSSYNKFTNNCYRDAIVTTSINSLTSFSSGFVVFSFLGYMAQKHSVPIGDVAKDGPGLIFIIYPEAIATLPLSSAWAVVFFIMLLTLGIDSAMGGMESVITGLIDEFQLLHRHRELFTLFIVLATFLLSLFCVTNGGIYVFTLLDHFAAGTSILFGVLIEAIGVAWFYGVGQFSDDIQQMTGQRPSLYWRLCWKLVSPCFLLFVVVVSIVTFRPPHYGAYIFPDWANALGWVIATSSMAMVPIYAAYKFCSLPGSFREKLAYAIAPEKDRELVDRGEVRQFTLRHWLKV
guinea pig Sigma Receptor, Non-selective Binding, SIGMAR1 (gene 100135589), sequence (Q60492 whole entry, looked up): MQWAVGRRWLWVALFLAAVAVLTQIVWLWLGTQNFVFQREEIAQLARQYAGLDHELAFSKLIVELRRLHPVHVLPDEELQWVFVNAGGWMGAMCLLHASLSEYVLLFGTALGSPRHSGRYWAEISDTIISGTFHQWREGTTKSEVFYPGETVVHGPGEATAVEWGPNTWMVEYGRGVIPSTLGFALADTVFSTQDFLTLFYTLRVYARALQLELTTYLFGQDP
Glucocorticoid receptor (Homo sapiens), sequence (P04150 whole entry, looked up): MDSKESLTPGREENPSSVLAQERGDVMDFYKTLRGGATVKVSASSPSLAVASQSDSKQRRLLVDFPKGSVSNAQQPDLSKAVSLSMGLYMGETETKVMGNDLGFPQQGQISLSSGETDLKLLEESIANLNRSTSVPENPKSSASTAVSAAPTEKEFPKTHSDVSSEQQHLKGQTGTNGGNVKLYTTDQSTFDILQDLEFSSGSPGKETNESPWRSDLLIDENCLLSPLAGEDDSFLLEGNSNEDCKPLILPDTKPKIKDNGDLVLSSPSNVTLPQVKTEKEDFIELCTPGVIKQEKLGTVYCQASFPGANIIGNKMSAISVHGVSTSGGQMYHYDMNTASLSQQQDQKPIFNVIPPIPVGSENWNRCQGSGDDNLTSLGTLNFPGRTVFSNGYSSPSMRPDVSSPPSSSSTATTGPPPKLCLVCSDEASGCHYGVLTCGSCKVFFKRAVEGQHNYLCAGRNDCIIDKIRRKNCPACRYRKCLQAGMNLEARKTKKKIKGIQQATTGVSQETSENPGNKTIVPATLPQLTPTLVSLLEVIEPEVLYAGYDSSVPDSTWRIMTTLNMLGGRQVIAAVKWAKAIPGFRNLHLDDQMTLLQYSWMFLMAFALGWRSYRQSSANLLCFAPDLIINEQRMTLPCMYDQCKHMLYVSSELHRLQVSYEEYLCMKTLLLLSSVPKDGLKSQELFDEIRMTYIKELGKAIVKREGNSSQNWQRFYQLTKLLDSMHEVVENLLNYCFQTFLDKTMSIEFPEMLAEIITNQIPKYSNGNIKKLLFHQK
Estrogen receptor beta (Homo sapiens), sequence (Q92731 whole entry, looked up, the tested form may be a part): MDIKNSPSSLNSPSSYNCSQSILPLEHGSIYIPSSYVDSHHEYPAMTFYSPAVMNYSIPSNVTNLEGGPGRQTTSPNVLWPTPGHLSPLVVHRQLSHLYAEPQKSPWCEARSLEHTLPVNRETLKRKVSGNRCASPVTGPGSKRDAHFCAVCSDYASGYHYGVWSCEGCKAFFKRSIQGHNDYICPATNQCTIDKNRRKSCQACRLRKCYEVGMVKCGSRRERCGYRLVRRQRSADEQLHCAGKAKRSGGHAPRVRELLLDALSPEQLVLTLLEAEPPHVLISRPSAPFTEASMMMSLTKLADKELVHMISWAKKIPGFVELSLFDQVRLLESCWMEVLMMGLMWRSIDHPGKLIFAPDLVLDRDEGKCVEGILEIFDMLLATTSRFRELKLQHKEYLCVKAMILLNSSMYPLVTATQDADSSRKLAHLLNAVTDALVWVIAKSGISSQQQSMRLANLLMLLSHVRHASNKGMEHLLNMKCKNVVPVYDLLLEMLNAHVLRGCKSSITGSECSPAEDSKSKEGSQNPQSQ

As to `CCCC(O)C(O)CO` (stereo not drawn), the molecule was called inactive in test [1].

Turning to `COc1ccc(OC)c(N=Nc2c(O)ccc3ccccc23)c1`, in [1], the AC50 is 17.4 µM (active).

For `CC(C)NCC(O)COc1ccc(CC(N)=O)cc1` (stereo not drawn), the molecule was classed as inactive in test [2].

Consider `c1ccc2[nH]cnc2c1`, for which the outcome in test [3] was inactive.

With `Oc1ccc2cc(SSc3ccc4cc(O)ccc4c3)ccc2c1`, the result in test [4] and in [2] was inactive.

As to `CCCCCCCC(=O)OCC(O)CO` (stereo not drawn), the call in [4] and in [5] was inactive.

In the case of `CCCCCCCCCCCCCCCC(=O)OC/C=C(C)/C=C/C=C(C)/C=C/C1=C(C)CCCC1(C)C`, the result in test [1] was inactive.

With `OCCc1ccccc1`, the result in test [4] was inactive.

On to `ClC(c1ccccc1)(c1ccccc1)c1ccccc1`, for which the outcome in test [6], in test [7] and in test [8] was inactive.

As for `C[C@@H]1CCN(C(=O)[C@H](CCCN=C(N)N)NS(=O)(=O)c2cccc3c2NC[C@H](C)C3)[C@@H](C(=O)O)C1`, the result in test [1] was inactive.

Take `Nc1ccc(Cl)c([N+](=O)[O-])c1`: in test [1], the molecule was called inactive.

Consider `Cc1cc(=O)oc2cc(N(C)C)ccc12`, for which the AC50 in test [9] was 14.6 µM (active).

For the molecule `CC(C)(C)CC(C)(C)c1ccc(OCCOCC[N+](C)(C)Cc2ccccc2)cc1`, the AC50 in [7] was 1.75 µM (active).

For the molecule `C1=CC2C3C=CC(C3)C2C1` (stereo not drawn), the AC50 was 13 µM (active) in test [3] and 2.39 µM (active) in [2]. The call in test [5] was inactive.

`CCc1cc(C(C)(C)C)c(O)c(C(C)(C)C)c1`: the call in [2] was inactive.

Regarding `CC=Cc1ccc(OCC)c(O)c1`, the AC50 in test [1] was 5.31 µM (active).

`Cc1ccc(S(N)(=O)=O)cc1`: the outcome in test [10] and in test [4] was inactive.

`O=C(O)c1ccc(O)cc1`: the molecule was classed as inactive in [4].

Consider `NC(=S)NNC(N)=S`, for which the outcome in [1] was inactive.

Turning to `CCOCCOCCOCC`, the AC50 in test [3] is 4.87 µM (active).

Take `O=CCc1ccccc1`: the molecule was classed as inactive in test [2].

Take `C=C(C)C(=O)OCCOCCOCCOC(=O)C(=C)C`: the molecule was classed as inactive in test [6].

As to `CN(c1nccc(=O)[nH]1)C1CCN(c2nc3ccccc3n2Cc2ccc(F)cc2)CC1`, the molecule was classed as inactive in test [6] and in test [1]. For the same molecule, the half-maximal activity concentration (AC50) in test [3] was 0.976 µM (active); in test [7] it was 1.76 µM (active); in test [8] it was 11.5 µM (active).

Consider `CS(=O)(=O)OCCCCOS(C)(=O)=O`, for which the AC50 in test [8] was 25 µM (active). In test [1], the call was inactive.

Turning to `CCOc1ccc(NC(=O)CC(C)=O)cc1`, in test [10], the AC50 was 1.99 µM (active).

Take `C=C(C)[C@H]1CC=C(C)C(=O)C1`: in test [11], the outcome was inactive.
